According to PubChem BioAssay (NCI):
This is part of a sample that, as a whole, favours compounds with a hit. Of some 83,000 tested, about 20% had one in any assay.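 How to read the values: 0–100, growth inhibition (40 = 60% inhibited); 0, no net growth; -100 to 0, cell death (-40 = 40% of starting cells died; -100 = all dead).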 Active and inactive are the calls of the source. Rule for the calls: active = growth percent below 10; inactive = the rest.

Tests used:
Experiment in all cases: NCI-60 one-dose screen, 48 h (100 = growth as untreated, 0 = no growth, -100 = all killed)
Conditions in all cases: 10 µM unless noted
[1] = tested on: HCT-15 colon
[2] = tested on: HT29 colon
[3] = tested on: SNB-75 CNS
[4] = tested on: SNB-19 CNS
[5] = tested on: U251 CNS
[6] = tested on: PC-3 prostate
[7] = tested on: SK-MEL-5 melanoma
[8] = tested on: UACC-62 melanoma
[9] = tested on: LOX IMVI melanoma
[10] = tested on: SK-MEL-28 melanoma
[11] = tested on: EKVX NSCLC
[12] = tested on: SN12C renal
[13] = tested on: UO-31 renal
[14] = tested on: TK-10 renal
[15] = tested on: ACHN renal
[16] = tested on: CAKI-1 renal
[17] = tested on: CCRF-CEM leukemia
[18] = tested on: MOLT-4 leukemia
[19] = tested on: SK-MEL-2 melanoma
[20] = tested on: A498 renal

Measured: growth

CCCOc1ccc(/C=N/Nc2cc(C)nc3ccc(Cl)cc23)cc1
active: [1] -44.4% | [2] -6.94% | [5] -58.3% | [9] -95.7% | [12] -10.8% | [13] 7.59% | [17] 2.96% | [18] -42.5%
inactive: [3] 104% | [4] 58.6% | [6] 48.6% | [7] 79.9% | [8] 88.6% | [10] 64.8% | [11] 72.8% | [14] 102% | [15] 23.3% | [16] 74.2%

CC1(C)CC(=O)C2=C(C1)N(c1ccc(F)cc1F)C(N)=C(C#N)C2c1cc(Br)ccc1F (configuration not stated)
inactive: [1] 93.8% | [2] 83.5% | [3] 67.1% | [4] 85.8% | [5] 94.8% | [6] 76.8% | [8] 91.1% | [9] 57.5% | [10] 109% | [19] 94% | [11] 94.8% | [12] 96.6% | [13] 81.3% | [14] 104% | [15] 94.9% | [16] 92.4% | [17] 91.8% | [18] 88.9%

O=C1Nc2cc(-c3cccc(O)c3)ccc2/C1=C/c1ccc[nH]1
inactive: [2] 83.3% | [4] 43.4% | [5] 25.9% | [6] 35.4% | [8] 24.1% | [10] 16.4% | [11] 22.6% | [12] 15.5% | [14] 16.4% | [15] 11% | [17] 13.4% | [18] 15.4%
active: [1] 9.89% | [3] -13.7% | [9] 7.66% | [19] 3.73% | [13] -1.56% | [16] 5.88%

N#CC1=C(N)Oc2c(cnn2-c2ccc([N+](=O)[O-])cc2[N+](=O)[O-])C1c1ccccc1 (configuration not stated)
inactive: [1] 93.2% | [2] 110% | [3] 86.5% | [4] 104% | [5] 102% | [6] 105% | [8] 93% | [9] 102% | [10] 106% | [19] 110% | [11] 90.6% | [12] 101% | [13] 79.9% | [14] 99.4% | [15] 103% | [16] 90.6% | [20] 50.7% | [17] 79.7%

Cc1ccc(CNc2c3ccccc3nc3cc(NC(=O)CCN4CCCC4)ccc23)cc1
active: [1] 7.15% | [2] 0.938% | [3] 4.1% | [5] -55.3% | [6] -0.231% | [9] -86.4% | [12] 2.87% | [13] 3.83% | [14] -20% | [16] 7.04% | [17] -31.5% | [18] -33.5%
inactive: [4] 17.8% | [8] 36.1% | [10] 53.6% | [19] 40.2% | [11] 39.3% | [15] 12.3%

COc1cccc(-c2nc3occn3c2-c2ccnc(NCCNS(=O)(=O)c3ccc(C(F)(F)F)cc3)n2)c1
inactive: [1] 80% | [2] 85.1% | [3] 87% | [4] 98% | [5] 101% | [6] 77.6% | [8] 66.5% | [9] 93.3% | [10] 108% | [19] 98.2% | [11] 84.3% | [12] 88.6% | [13] 66.1% | [14] 116% | [15] 80.9% | [16] 64.3% | [17] 92.1% | [18] 75.3%

O=C1c2ccc3c4c(ccc(c24)C(=O)N1CCCNCc1ccccc1F)C(=O)N(CCCNCc1ccccc1F)C3=O
active: [1] -60.6% | [2] -77% | [3] -98.2% | [4] -64.3% | [5] -85.6% | [6] -59.1% | [7] -96.2% | [8] -57.6% | [9] -71.9% | [10] -93.6% | [11] -56.5% | [13] -58% | [14] -85.8% | [15] -47.1% | [16] -22.8% | [17] -11.7% | [18] -28.9%

O=C(c1nnc(Nc2ccccc2Br)o1)c1c[nH]c2ccccc12
inactive: [1] 80.1% | [2] 100% | [3] 89.2% | [4] 96.8% | [5] 96.9% | [6] 87.6% | [7] 89.5% | [8] 83% | [9] 96% | [10] 104% | [12] 93.4% | [13] 87% | [14] 112% | [15] 90.8% | [16] 87.4% | [17] 97.5% | [18] 106%
